According to PubChem BioAssay (NCATS):
Where “and” joins values, the source holds several entries; their conditions need not be identical. Equal entries are not always repeated. Results filed as inconclusive are left out. Calls of active or inactive are those of the source. Calls come from the whole dose curve; as a rule, active = well fitted curve in the direction sought with a large enough effect; inconclusive = small, poorly fitted or top-dose-only effect, or another doubt; inactive = no such curve, though single readings can be large; an effect the other way counts as inactive or inconclusive.

Experiments:
[1] = qHTS assay for measurement of the activity of small molecule inhibitors on Zika virus induced Caspase-3 activity in human iPSC derived neural progenitor cells (hNPCs) (AID 1224857); conditions: hNPCs ZIKV-induced caspase-3/7, Caspase-Glo luminescence, 6 h; series mostly up to 45.7 µM; note: % of control where 0% means no effect; nearly all actives have a fitted effect of over 65% in size
Method in brief: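 Cells were plated at 350 per well and grown 16 to 20 hours. Compound pretreatment lasted one hour, after which ZIKV (2 FFU/cell) was added for 6 hours. Percent inhibition was normalized between uninfected and infected controls.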

[2] = qHTS assay for measurement of the activity of small molecule inhibitors on Zika virus induced Caspase-3 activity in human astrocytoma cells (AID 1224859); conditions: SNB-19 ZIKV-induced caspase-3/7, luminescence, 6 h; series mostly up to 45.7 µM;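 note: plate controls were ZIKV-infected untreated cells for no effect and uninfected cells for full effect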
Method in brief: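 Percent inhibition of virus-induced caspase-3/7 signal is calculated against uninfected and ZIKV-infected control cells. Cells are SNB-19, infected at 2 FFU/cell for 6 h after 1 h compound exposure.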

[3] = qHTS for compounds that reverse cellular toxicity of Amyloid beta (A-beta) peptide in yeast: LOPAC Validation Assay (AID 720559); conditions: yeast expressing A-beta; series mostly up to 46.1 µM;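 note: plate controls were DMSO for no effect and equimolar ferric chloride plus clioquinol rescue for full effect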
Method in brief: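 Yeast cells expressing toxic A-beta were combined with pinned compounds in growth medium and incubated 48 hr at 30 C. Growth was read as absorbance at 600 nm and normalized to DMSO and to an equimolar FeCl3/clioquinol positive control.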

[4] = qHTS for Activators of Parkin Expression: LOPAC Validation Assay (NLuc Reporter) (AID 720572;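 note: 0% = DMSO and 100% = positive control compound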); conditions: Parkin promoter NanoLuc reporter cells, luminescence, percent of positive control, DMSO as zero; series mostly up to 46.1 µM
Method in brief: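 Neuronal line stably carrying a FLuc/NLuc coincidence reporter under the Parkin promoter, seeded 24 h, then dosed in 7-point series for 24 h at 37 C. NLuc luminescence read after FLuc; normalized to DMSO and positive control (100%).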

[5] = biological target: T1, Hexokinase-4 (Homo sapiens) + Glucokinase regulatory protein (Homo sapiens) (UniProt P35557+Q14397); assay: qHTS assay for inhibitors of recombinant human GCK-GKRP interaction: Diaphorase-coupled assay (AID 743205); conditions: G6PDH/diaphorase resorufin fluorescence; series mostly up to 57.5 µM
Method in brief: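 GST-GCK (10 nM) with FLAG-GKRP (10 nM), 5 mM glucose and 0.4 mM ATP in pH 7.6 Hepes; compounds preincubated 20 min with substrate. G6PDH/diaphorase coupling converts resazurin to resorufin, read kinetically (ex 525/em 590 nm) for 30 min.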

[6] = biological target: T1, Hexokinase-4 (Homo sapiens) + Glucokinase regulatory protein (Homo sapiens); assay: qHTS assay for inhibitors of recombinant human GCK-GKRP interaction: HTRF assay (AID 743207); conditions: recombinant GCK-GKRP HTRF binding, 60 min, with sorbitol-6-phosphate; series mostly up to 57.5 µM;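 note: 0% = DMSO with GCK present and -100% = DMSO wells lacking GCK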
Method in brief: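 GST-GCK and FLAG-GKRP (5 nM each) were combined with 2 uM S6P in pH 7.1 Hepes/MgCl2/KCl/DTT buffer, then compound and anti-FLAG XL665/anti-GST K antibodies were added. After 60 min at room temperature, HTRF 665/615 nm emission was read.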

[7] = qHTS Assay for Identifying Gametocytocidal Compounds (AID 743244);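 note: % is set by controls: 0 for no effect and ±100 for the full control effect; actives lower the fluorescent signal which means gametocytes are killed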; conditions: P. falciparum 3D7 stage III-V gametocytes, alamarBlue, 72 h; max response: active compounds read low
Method in brief: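 3D7 gametocytes, stages III–V, 20,000/well; cpd 72 h, 37 °C/5% CO2; + alamarBlue 24 h; fluor. Ex 525/Em 598.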

Measured: max response

T1 sequence (P35557 whole entry, looked up): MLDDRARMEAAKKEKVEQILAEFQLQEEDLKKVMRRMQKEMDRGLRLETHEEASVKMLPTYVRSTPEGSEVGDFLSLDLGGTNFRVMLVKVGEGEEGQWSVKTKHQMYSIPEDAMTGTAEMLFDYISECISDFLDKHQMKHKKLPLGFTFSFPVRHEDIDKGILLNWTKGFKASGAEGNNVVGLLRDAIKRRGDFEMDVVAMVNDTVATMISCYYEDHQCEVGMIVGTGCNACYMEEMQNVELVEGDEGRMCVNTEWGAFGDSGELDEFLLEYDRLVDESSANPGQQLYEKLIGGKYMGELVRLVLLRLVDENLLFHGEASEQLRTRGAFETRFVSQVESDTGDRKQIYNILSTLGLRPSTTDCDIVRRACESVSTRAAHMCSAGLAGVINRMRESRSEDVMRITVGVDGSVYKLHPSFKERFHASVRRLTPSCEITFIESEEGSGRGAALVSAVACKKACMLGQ
T1 sequence (Q14397 whole entry, looked up): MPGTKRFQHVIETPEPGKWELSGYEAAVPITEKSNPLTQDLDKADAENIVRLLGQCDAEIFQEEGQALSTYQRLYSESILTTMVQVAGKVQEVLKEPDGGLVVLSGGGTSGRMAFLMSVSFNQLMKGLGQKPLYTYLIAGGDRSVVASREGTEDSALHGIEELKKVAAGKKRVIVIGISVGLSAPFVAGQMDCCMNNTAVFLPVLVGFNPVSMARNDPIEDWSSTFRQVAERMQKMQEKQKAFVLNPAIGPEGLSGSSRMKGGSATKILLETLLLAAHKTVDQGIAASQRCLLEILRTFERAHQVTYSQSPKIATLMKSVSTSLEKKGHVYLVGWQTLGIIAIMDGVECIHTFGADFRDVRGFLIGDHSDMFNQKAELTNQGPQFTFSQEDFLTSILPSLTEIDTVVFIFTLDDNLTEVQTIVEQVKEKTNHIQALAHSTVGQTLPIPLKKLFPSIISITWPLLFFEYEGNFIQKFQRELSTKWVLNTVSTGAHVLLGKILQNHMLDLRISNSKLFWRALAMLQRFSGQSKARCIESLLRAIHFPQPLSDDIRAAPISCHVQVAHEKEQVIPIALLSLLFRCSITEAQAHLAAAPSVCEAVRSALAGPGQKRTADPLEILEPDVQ

CCCCc1nc(Cl)c(CO)n1Cc1ccc(-c2ccccc2-c2nn[nH]n2)cc1
inactive: [1] | [2]

COC(=O)[C@H]1[C@H]2C[C@H]3c4[nH]c5ccccc5c4CCN3C[C@H]2CC[C@@H]1O
inactive: [3] | [4] | [5] | [6] | [7] 13.2% and 17.2% | [1] | [2]

COc1c(C)c2c(c(O)c1C/C=C(\C)CCC(=O)O)C(=O)OC2
inactive: [1] | [2]

CC(C)(C)NC(=O)[C@@H]1CN(Cc2cccnc2)CCN1C[C@@H](O)C[C@@H](Cc1ccccc1)C(=O)N[C@H]1c2ccccc2C[C@H]1O
inactive: [7] 5.54% | [1] | [2]

CCN1CCCC1=O
inactive: [7] 5.59% | [1] | [2]

CCCCCCCCCCCCCCCCOP(=O)([O-])OCC[N+](C)(C)C
inactive: [7] -10.8% | [1] | [2]

COc1cc2c(cc1OC)C(=O)C(CC1CCN(Cc3ccccc3)CC1)C2 (stereo not given)
inactive: [7] 3.63% | [1] | [2]

CCCCS(=O)(=O)N[C@@H](Cc1ccc(OCCCCC2CCNCC2)cc1)C(=O)O
inactive: [7] 3.65% | [1] | [2]

CCOC(=O)OC(C)OC1=C(C(=O)Nc2ccccn2)N(C)S(=O)(=O)c2ccccc21 (stereo not given)
inactive: [7] -4.24% | [1] | [2]

C[C@]12C=CC(=O)C=C1CC[C@@H]1[C@@H]2[C@@H](O)C[C@@]2(C)[C@H]1CC[C@]2(O)C(=O)CO
inactive: [7] 0.844% | [1] | [2]

CN(C/C=C/c1ccccc1)Cc1cccc2ccccc12
inactive: [7] 6.22% | [1] | [2]
